Reference: the supplement of paper PMC8047044

tested on: Neuro-2a; test: neurite formation score, plate-normalized to DMSO control mean 5.04 (score (0-8 scale)); higher = more or longer neurites; conditions: 0.1 µM
Protocol: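 Neuro-2a mouse neuroblastoma cells in PLL-coated 96-well plates were pre-treated for 1 h in DMEM(+) with each kinase inhibitor at 0.1 µM, then switched to serum-free DMEM(-) with inhibitor to induce neurite outgrowth and fixed about 2-3 h later. Three blinded observers scored neurite formation from 0 (no neurites) to 8 (long neurites on almost all cells).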

SMILES | neurite formation score
COc1cc(Nc2ncc3c(n2)-c2ccc(Cl)cc2C(c2c(F)cccc2OC)=NC3)ccc1C(=O)O [MLN8237 (Alisertib)] | 4.58
C[C@@H]1COCCN1c1cc(C2(S(C)(=O)=O)CC2)nc(-c2cccc3[nH]ccc23)n1 | 4.71
COc1ccc(-c2cnc3c(-c4cccc5ncccc45)cnn3c2)cc1 | 2.08
C[C@@H](Oc1cc(-c2cnn(C3CCNCC3)c2)cnc1N)c1c(Cl)ccc(F)c1Cl [(R)-Crizotinib] | 4.71
